# In PubChem BioAssay:
# The source made the active and inactive calls.
# Columns and labels:
# [1] = system: Plasmodium falciparum Sir2 (PF13_0152, Sir2A); experiment: pfSir2 binders on small-molecule microarrays, primary screen, biochemical, small-molecule microarray, 635 nm fluorescence (AID 1098); conditions: small-molecule microarray binding, fluorescence 635 nm; higher = more signal;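 also: score merges spot fluorescence intensity with its signal-to-noise ratio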
# [2] = small-molecule microarray binders of probe aDKK1, primary screen, biochemical, biotinylated probe, 635/667 nm fluorescence (AID 1099); conditions: higher = more signal;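 also: score merges 667nm spot fluorescence with signal to noise across triplicate slides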
# [3] = small-molecule microarray binders of probe aCHRDL2, primary screen, biochemical, biotinylated probe, 635/667 nm fluorescence (AID 1100); conditions: higher = more signal
# [4] = splicing luciferase reporter signal modulators, primary screen, spliceosome inhibition project, cell-based, HEK293, splice +/- reporter (AID 1101); conditions: luminescence, 24 h, higher = more signal, called active from +8 up or from −8 down;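 also: HEK293 cells carrying a splicing-competent luciferase reporter gene; test concentration not given here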
# [5] = molecular target: Fibroblast growth factor 10 (Homo sapiens) (UniProt O15520); experiment: FGF10 binders on small-molecule microarrays, primary screen, biochemical, small-molecule microarray, 635 nm fluorescence (AID 1102); conditions: FGF10 binding, fluorescence 635 nm, higher = more signal
# [6] = system: glycogen synthase kinase-3 (GSK3A per assay name; protocol says GSK3B); experiment: GSK3 binders on small-molecule microarrays, primary screen, biochemical, small-molecule microarray, 635 nm fluorescence, GSK3A (AID 1103); conditions: small-molecule microarray binding, fluorescence 635 nm; higher = more signal; also: the record names both GSK3A and GSK3B
# [7] = molecular target: Epidermal growth factor receptor (Homo sapiens) (UniProt P00533); experiment: EGFR binders on small-molecule microarrays, primary screen, biochemical, small-molecule microarray, 635 nm fluorescence (AID 1104); conditions: EGFR binding, higher = more signal;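 also: score merges 667 nm emission intensity with spot signal to noise over triplicate slides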
# [8] = molecular target: Follistatin-related protein 3 (Homo sapiens) (UniProt O95633); experiment: FSTL3 binders on small-molecule microarrays, primary screen, biochemical, small-molecule microarray, 635 nm fluorescence (AID 1105); conditions: FSTL3 binding, higher = more signal;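 also: score merges emission near 667 nm and signal to noise per printed spot across three slides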
# [9] = molecular target: Dickkopf-related protein 1 (Homo sapiens) (UniProt O94907); experiment: DKK1 binders on small-molecule microarrays, primary screen, biochemical, small-molecule microarray, 635 nm fluorescence scan (AID 1106); conditions: DKK1 binding, higher = more signal;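 also: score merges emission near 667 nm with signal to noise over three replicate slides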
# [10] = system: Inhibin beta A chain (activin A); experiment: INHBA (activin A) binders on microarrays, primary screen, biochemical, small-molecule microarray, 635 nm fluorescence scan (AID 1107); conditions: small-molecule microarray binding, higher = more signal;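 also: mouse activin A protein probed at 4.33 µg/mL on printed slides; score merges bound-protein fluorescence near 667 nm with spot signal-to-noise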
# [11] = system: Human papillomavirus type 1a protein E7 (residues 44-93); experiment: HPV1a E7 fragment binders on microarrays, primary screen, biochemical, small-molecule microarray, residues 44-93, 635 nm fluorescence (AID 1108); conditions: small-molecule microarray binding, fluorescence 635 nm; higher = more signal;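 also: E7 fragment applied at 1 µg/mL in TBST for 1 h at 4 C; score combines spot fluorescence with its signal to noise ratio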
# [12] = modulators of HCV replicon luciferase signal, primary screen, HCV replication inhibitor project, Huh7 cells, luciferase reporter (AID 1109); conditions: 48 h, higher = more signal;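 also: huh7 hepatoma cells harbouring a luciferase neomycin HCV replicon reporter; luciferase luminescence as measure of HCV replicon replication; test concentration not given here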
# [13] = molecular target: Left-right determination factor 2 (Homo sapiens) (UniProt O00292); experiment: LEFTY2 binders on small-molecule microarrays, primary screen, biochemical, small-molecule microarray, 635 nm fluorescence scan (AID 1110); conditions: LEFTY2 binding, higher = more signal
# [14] = molecular target: Calmodulin-1 (Homo sapiens) (UniProt P0DP23); experiment: CALM1 binders on microarrays, EGTA buffer, profiling panel, biochemical, small-molecule microarray, Cy5-labelled CALM1 (AID 1111); conditions: Cy5-CALM1 binding fluorescence, higher = more signal;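 also: labelled calmodulin applied in Tris saline Tween buffer holding calcium plus EGTA and DTT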
# [15] = molecular target: Calmodulin-1 (Homo sapiens) (UniProt P0DP23); experiment: calcium-bound CALM1 binders on microarrays, profiling panel, artefact control for SMM control-protein annotation, biochemical, small-molecule microarray, Cy5-labelled CALM1, plus calcium (AID 1112); conditions: Cy5-CALM1 binding fluorescence, higher = more signal;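 also: score merges spot fluorescence with signal to noise from triplicate slides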
# [16] = small-molecule microarray binders of probe aWnt5a, primary screen, biochemical, biotinylated probe, 635/667 nm fluorescence (AID 1113); conditions: higher = more signal;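 also: score merges 667 nm fluorescence intensity with signal-to-noise per printed feature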
# [17] = small-molecule microarray binders of probe aShh, primary screen, biochemical, biotinylated probe, 635/667 nm fluorescence (AID 1114); conditions: higher = more signal;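 also: probe is biotin-labelled aShh protein from a stem cell growth factor screen; measures binding of labelled protein to compounds printed on the slide; score merges feature fluorescence at 667 nm with signal-to-noise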
# [18] = small-molecule microarray binders of probe aNog, primary screen, biochemical, biotinylated probe, 635/667 nm fluorescence (AID 1115); conditions: higher = more signal;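 also: probe is biotinylated aNog protein used at 0.15 µg/mL for 1 h at 4 C; z-score combines 667 nm fluorescence of each spot with its signal to noise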
# [19] = molecular target: Torsin-1A-interacting protein 1 (Homo sapiens) (UniProt Q5JTV8); experiment: LAP1 binders from COS7 cell lysate, primary screen, small-molecule microarray, 635/667 nm fluorescence (AID 1116); conditions: COS7-hLAP1 lysate binding, 635 nm fluorescence, higher = more signal
# [20] = molecular target: Alpha-bungarotoxin (Bungarus multicinctus) (UniProt P60615); experiment: alpha-bungarotoxin binders on microarray, profiling panel, artefact control for SMM control protein annotation, biochemical, small-molecule microarray, Alexa647 label, 635/667 nm fluorescence (AID 1117); conditions: alpha-BTX-A647 binding fluorescence, higher = more signal
# Sequence of Alpha-bungarotoxin (Bungarus multicinctus) (P60615 whole entry, looked up): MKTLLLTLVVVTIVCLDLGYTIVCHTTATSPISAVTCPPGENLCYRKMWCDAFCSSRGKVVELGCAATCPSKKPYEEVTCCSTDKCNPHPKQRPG
# Sequence of Fibroblast growth factor 10 (Homo sapiens) (O15520 whole entry, looked up): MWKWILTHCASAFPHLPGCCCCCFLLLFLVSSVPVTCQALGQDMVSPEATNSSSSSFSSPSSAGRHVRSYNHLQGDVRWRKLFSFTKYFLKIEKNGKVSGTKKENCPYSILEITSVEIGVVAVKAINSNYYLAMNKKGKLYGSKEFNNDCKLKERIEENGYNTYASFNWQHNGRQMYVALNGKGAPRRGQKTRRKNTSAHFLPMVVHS
# Sequence of Follistatin-related protein 3 (Homo sapiens) (O95633 whole entry, looked up): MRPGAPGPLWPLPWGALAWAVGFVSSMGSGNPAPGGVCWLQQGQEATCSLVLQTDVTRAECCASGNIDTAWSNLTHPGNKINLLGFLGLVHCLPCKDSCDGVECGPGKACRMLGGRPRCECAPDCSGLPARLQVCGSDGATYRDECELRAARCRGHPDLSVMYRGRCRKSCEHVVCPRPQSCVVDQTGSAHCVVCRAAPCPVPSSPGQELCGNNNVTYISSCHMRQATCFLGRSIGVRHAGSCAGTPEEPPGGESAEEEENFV
# Sequence of Dickkopf-related protein 1 (Homo sapiens) (O94907 whole entry, looked up): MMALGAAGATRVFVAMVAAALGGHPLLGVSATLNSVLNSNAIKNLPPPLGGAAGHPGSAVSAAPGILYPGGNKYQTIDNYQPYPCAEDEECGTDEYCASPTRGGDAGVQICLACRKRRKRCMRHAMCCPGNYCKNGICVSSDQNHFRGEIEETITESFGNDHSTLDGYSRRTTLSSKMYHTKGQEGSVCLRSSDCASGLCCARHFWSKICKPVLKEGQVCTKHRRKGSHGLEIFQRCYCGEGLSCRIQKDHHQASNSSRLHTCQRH
# Sequence of Epidermal growth factor receptor (Homo sapiens) (P00533 whole entry, looked up): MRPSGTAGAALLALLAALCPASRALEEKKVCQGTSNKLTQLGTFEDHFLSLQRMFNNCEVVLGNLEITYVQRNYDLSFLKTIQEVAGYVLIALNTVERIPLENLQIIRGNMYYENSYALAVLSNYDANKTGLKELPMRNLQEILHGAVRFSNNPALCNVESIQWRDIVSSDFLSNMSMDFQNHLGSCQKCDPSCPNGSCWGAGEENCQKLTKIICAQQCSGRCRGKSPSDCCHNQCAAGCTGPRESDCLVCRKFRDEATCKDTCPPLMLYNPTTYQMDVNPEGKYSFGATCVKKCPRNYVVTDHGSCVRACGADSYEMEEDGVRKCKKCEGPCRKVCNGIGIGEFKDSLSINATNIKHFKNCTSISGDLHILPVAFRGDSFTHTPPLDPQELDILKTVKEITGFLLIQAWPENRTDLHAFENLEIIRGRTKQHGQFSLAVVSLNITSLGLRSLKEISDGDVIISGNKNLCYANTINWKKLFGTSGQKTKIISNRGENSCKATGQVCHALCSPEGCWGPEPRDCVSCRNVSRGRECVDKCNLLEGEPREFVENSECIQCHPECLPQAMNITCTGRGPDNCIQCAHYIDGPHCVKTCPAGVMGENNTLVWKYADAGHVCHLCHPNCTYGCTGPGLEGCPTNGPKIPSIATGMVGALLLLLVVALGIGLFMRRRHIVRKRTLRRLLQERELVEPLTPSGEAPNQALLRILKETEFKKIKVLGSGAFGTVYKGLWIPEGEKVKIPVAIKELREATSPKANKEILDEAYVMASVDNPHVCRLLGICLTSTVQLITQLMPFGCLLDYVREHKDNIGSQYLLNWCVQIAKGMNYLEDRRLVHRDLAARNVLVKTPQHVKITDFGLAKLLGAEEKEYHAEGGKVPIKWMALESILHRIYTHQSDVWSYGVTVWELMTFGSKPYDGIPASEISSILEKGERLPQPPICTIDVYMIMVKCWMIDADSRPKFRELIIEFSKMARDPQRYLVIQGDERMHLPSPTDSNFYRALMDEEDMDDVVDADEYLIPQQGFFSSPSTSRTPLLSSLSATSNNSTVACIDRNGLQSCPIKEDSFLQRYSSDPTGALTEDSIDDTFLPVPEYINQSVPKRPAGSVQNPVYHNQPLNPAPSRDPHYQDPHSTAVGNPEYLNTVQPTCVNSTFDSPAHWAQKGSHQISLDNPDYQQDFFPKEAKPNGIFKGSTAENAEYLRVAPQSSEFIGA
# Sequence of Torsin-1A-interacting protein 1 (Homo sapiens) (Q5JTV8 whole entry, looked up): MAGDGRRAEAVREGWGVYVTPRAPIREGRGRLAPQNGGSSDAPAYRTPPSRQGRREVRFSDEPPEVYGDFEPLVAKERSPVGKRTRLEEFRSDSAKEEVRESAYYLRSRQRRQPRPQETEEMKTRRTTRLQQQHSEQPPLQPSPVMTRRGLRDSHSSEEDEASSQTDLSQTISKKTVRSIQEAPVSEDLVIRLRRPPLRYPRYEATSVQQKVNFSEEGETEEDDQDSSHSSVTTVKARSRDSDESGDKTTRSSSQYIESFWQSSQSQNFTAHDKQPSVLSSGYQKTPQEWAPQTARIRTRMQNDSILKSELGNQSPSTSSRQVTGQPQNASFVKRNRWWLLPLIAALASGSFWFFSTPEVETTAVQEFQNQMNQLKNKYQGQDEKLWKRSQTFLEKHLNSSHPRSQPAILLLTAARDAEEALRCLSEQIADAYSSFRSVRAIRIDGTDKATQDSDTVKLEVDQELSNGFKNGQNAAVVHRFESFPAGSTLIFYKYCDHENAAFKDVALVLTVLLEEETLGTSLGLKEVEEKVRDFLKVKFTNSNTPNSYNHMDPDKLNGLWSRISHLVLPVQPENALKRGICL
# Sequence of Left-right determination factor 2 (Homo sapiens) (O00292 whole entry, looked up): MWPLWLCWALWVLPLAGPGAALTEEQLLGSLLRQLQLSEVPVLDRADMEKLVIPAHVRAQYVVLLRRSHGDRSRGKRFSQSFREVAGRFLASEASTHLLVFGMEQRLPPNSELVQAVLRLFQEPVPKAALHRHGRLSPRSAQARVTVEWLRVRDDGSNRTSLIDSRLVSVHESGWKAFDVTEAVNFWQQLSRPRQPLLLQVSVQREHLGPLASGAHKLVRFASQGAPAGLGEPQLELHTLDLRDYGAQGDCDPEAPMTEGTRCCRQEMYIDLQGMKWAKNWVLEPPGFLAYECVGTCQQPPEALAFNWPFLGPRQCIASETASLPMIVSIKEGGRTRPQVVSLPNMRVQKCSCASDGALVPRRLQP
Structure (SMILES),composite z-score [1],composite z-score [2],composite z-score [3],z-score [4],composite z-score [5],composite z-score [6],composite z-score [7],composite z-score [8],composite z-score [9],composite z-score [10],composite z-score [11],z-score [12],composite z-score [13],composite z-score [14],composite z-score [15],composite z-score [16],composite z-score [17],composite z-score [18],composite z-score [19],composite z-score [20]
CC(=O)NCCCC[C@@H]1NC(=O)[C@@H]2C[C@H](C(=O)NCCCCN(C)C)[C@H](c3ccc(O)cc3)N2C1=O,-0.165,-0.161,0.704,-1.12 (inactive),-0.117,0.0247,-0.588,-0.723,0.295,-0.727,-0.989,-0.581,-0.594,-0.487,0.367,-0.124,-0.214,-0.23,0.646,-0.602
COC(=O)C[C@H]1O[C@]2(C(=O)N(Cc3ccccc3)c3ccc(NC(C)=O)cc32)[C@@H](C)[C@@H]1[Si](C)(C)c1ccc(OC)cc1,0.407,-0.097,-0.362,-0.703 (inactive),0.802,0.985,0.474,0.719,0.599,0.25,0.866,-2.23,0.104,0.403,-0.352,-0.096,-0.2,0.188,0.538,0.226
[N-]=[N+]=NCc1ccccc1[C@H]1OC(c2ccc(OCCCO)cc2)=N[C@@]1(CCS(=O)(=O)c1ccccc1)C(=O)N1CCOCC1,1.26,1.19,1.31,-0.0598 (inactive),1.17,0.239,0.267,1.13,-0.0445,1,1.44,-1.27,0.402,2.58,0.786,0.242,0.356,2.25,3.34,2.59
CC(C)(C)OC(=O)CC[C@@]1(C(=O)NCCN2CCOCC2)N=C(c2ccc(OCCCO)cc2)O[C@@H]1c1ccccc1,1.48,1.06,1.11,-1.16 (inactive),1.01,0.896,0.335,1.05,0.126,0.767,0.925,0.988,0.356,1.59,0.53,0.0095,-0.138,-0.193,0.414,2.08
COCCOC(=O)N1C(=O)[C@@]2(c3cc(C#CCNC(N)=O)ccc31)[C@H](c1ccc(OCCO)cc1)N1[C@H](c3ccccc3)[C@H](c3ccccc3)OC(=O)[C@H]1[C@@H]2C(=O)N1CCc2cc(OC)c(OC)cc2C1,0.719,0.208,0.676,0.911 (inactive),0.921,0.0059,0.803,1.17,0.455,0.959,0.901,-0.966,0.603,0.243,0.273,-0.148,-0.0035,-0.0428,0.743,0.664
CCN(CC)c1ccc(N2CC=CC34O[C@@H]5/C=C\CCCOC(=O)C5[C@H]3C(=O)N(C(CO)C(C)C)[C@@H]4C2=O)cc1 (stereo not given in full),1.23,-0.252,-0.0922,0.167 (inactive),-0.711,-0.748,-1.05,-0.8,-0.681,1.11,-0.22,-0.132,-0.393,-0.956,-1.15,-0.0758,-0.221,-0.164,-0.0861,-0.692
C=CCC(OC(C)=O)[C@@H]1[C@@H](N(Cc2ccc(-c3ccccc3)cc2)C(=O)Cc2ccc(F)cc2)c2cc(OCCCO)ccc2N1C(=O)c1ccc2ccccc2n1 (stereo not given in full),0.295,0.0021,0.531,-0.457 (inactive),0.0915,-0.226,-0.294,-0.112,-0.221,1.27,-0.689,-0.213,-0.456,0.168,0.72,-0.0125,-0.206,-0.395,0.79,0.414
CC(=CC1CCCCC1)[C@@H](NC(=O)c1ccc(C(F)(F)F)cc1)c1ccc(-c2ccccc2)cc1,-0.0411,0.41,0.848,-0.423 (inactive),-0.394,-0.988,-0.365,0.138,-0.0349,1.03,-0.778,-1.04,-0.886,0.605,0.636,-0.0735,0.151,0.506,-0.204,0.48
C[C@H]1NC(=O)[C@H](Cc2ccccc2)NC(=O)[C@@]23C(=O)N[C@@H](Cc4ccccc4)C2[C@H](C)[C@@]2(C)O[C@H]2C3/C=C/C/C=C\CNC1=O (stereo not given in full),0.444,-0.245,-0.471,0.587 (inactive),-0.354,-1.16,0.203,-0.0523,0.461,1.45,-0.794,0.136,0.133,-0.638,-0.859,-0.146,-0.324,-0.429,-0.214,-0.407
COC(=O)[C@@]1(Cc2ccccc2N=[N+]=[N-])COC(c2ccc(OCCCO)cc2)=N1,1.48,0.89,1.26,-0.127 (inactive),0.0938,0.478,-0.3,-0.0373,-0.349,1.52,1.02,-0.0499,-0.675,0.238,0.0554,-0.15,0.333,0.0531,0.852,1.4
O=C1C[C@]2(c3ccc([N+](=O)[O-])cc3)C(=O)N(CC(F)(F)F)c3cc(CO)ccc3[C@H]2N1CC12CC3CC(CC(C3)C1)C2,1.75,-0.157,0.115,0.452 (inactive),0.0399,0.284,-0.736,0.23,0.301,0.36,0.193,-0.156,-0.211,-0.28,-0.285,-0.147,-0.229,-0.364,-0.371,0.224
